Experimental data published in PMC7862700, “An all-to-all approach to the identification of sequence-specific readers for epigenetic DNA modifications on cytosine”.

Tests used:
Assay in all cases: DAPPL (digital affinity profiling via proximity ligation, sequencing); 10 mM Tris-HCl pH 7.5, 50 mM NaCl, 1 mM DTT, 4% glycerol, room temperature, 30 min; GST-TFs on glutathione beads, 16-mer random dsDNA library, 0.1% formaldehyde crosslink after washing; high values mean tight binding
Conditions in all cases: protein: recombinant; tags: N-terminal GST; dsDNA, one strand shown
FLI1 = molecular target: T1, FLI1 (Homo sapiens, UniProt Q01543 1-452)
T1 sequence: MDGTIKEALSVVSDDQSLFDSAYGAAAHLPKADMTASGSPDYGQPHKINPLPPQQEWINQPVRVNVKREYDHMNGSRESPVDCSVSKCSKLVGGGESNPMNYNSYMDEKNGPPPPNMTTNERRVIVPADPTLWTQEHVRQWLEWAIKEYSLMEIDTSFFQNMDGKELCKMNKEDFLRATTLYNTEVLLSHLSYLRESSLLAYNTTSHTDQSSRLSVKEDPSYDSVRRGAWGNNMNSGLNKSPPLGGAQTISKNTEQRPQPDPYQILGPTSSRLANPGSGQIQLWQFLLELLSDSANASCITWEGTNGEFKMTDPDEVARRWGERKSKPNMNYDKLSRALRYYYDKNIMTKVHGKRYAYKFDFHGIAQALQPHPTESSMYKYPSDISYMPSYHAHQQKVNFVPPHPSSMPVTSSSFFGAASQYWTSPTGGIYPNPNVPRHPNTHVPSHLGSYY
Outline: (§1)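 Human transcription factors carrying a GST fusion were produced in yeast, bound to glutathione beads, tagged with DNA barcodes and pooled together with a tag-only sample. Each pool was held with 200 nmole of a random double-stranded 16-mer DNA library in Tris/NaCl/DTT/glycerol buffer for 30 min at room temperature, then washed, crosslinked in 0.1% formaldehyde, proximity-ligated with BsaI/T4 ligase (1 h, 37 °C), PCR-amplified and sequenced on an Illumina NextSeq500. Binding signal is the read frequency of each hexamer for a given factor divided by its frequency in the tag-only sample.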

ELK1 = molecular target: T2, ELK1 (Homo sapiens, UniProt P19419 1-428)
T2 sequence: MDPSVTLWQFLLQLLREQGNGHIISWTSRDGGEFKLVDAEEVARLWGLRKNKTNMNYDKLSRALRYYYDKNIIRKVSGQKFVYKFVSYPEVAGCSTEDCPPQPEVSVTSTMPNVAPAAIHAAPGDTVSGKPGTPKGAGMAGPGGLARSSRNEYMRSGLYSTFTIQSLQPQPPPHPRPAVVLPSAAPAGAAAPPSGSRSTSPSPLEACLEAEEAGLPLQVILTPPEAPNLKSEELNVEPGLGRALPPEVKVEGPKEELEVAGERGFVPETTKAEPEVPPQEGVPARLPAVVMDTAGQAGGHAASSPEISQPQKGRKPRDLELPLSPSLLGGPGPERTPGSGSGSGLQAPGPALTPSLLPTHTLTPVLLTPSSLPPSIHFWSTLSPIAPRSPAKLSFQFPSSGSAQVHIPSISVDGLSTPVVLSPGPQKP
Outline: as §1

GABPA = molecular target: T3, GABPA (Homo sapiens, UniProt Q06546 1-454)
T3 sequence: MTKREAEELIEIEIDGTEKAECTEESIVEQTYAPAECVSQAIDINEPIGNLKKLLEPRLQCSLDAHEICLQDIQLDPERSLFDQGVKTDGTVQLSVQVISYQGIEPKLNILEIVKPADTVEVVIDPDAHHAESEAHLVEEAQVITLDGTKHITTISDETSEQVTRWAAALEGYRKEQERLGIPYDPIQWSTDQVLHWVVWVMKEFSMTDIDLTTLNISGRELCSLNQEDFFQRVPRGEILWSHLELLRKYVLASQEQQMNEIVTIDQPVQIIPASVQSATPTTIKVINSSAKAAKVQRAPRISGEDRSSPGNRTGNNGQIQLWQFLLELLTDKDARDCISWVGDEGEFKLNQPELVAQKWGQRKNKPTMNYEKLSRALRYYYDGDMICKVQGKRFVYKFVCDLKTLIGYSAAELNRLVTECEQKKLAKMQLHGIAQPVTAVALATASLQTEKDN
Outline: as §1

ERG = molecular target: T4, ERG (Homo sapiens, UniProt P11308 1-479)
T4 sequence: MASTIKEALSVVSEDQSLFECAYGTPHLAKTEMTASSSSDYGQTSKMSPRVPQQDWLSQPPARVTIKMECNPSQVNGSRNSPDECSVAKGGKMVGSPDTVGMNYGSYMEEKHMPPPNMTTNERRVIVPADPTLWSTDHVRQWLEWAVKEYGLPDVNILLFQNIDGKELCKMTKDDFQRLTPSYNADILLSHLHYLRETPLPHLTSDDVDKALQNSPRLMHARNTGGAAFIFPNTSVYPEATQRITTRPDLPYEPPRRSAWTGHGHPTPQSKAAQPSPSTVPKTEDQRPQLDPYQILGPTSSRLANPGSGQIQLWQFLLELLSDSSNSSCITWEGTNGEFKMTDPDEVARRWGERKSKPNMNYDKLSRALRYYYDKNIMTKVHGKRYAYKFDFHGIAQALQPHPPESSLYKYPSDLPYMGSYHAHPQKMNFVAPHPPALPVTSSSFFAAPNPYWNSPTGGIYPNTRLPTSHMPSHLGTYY
Outline: as §1

ELF1 = ELF1 (Homo sapiens, UniProt P32519 1-619)
ELF1, sequence (P32519 whole entry): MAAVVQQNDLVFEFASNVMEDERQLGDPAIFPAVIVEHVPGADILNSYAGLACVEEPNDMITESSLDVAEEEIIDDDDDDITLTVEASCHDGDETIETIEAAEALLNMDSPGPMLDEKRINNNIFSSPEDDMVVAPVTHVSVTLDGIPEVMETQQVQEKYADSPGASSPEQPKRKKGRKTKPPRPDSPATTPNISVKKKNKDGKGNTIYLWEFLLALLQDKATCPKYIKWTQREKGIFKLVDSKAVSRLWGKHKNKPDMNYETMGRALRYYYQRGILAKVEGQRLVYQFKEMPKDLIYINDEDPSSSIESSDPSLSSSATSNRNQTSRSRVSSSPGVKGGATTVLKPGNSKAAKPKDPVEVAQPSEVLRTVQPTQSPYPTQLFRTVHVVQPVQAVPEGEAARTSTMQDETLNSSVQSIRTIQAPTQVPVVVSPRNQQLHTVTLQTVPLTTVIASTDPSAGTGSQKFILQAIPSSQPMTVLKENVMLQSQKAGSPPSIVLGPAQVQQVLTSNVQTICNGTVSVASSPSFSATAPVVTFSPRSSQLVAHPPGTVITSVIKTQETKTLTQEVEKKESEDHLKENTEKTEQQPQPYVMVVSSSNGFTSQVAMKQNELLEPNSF
Outline: as §1

EHF = molecular target: T5, EHF (Homo sapiens, UniProt Q9NZC4 1-300)
T5 sequence: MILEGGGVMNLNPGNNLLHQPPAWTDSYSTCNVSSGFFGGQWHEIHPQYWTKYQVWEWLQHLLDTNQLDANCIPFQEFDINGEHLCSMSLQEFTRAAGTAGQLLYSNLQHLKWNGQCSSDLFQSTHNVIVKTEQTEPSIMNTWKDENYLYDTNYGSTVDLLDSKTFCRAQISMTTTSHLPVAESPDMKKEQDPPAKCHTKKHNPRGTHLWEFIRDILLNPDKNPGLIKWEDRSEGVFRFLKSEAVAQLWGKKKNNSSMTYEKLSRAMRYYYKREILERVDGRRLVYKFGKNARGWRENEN
Outline: as §1

SPI1 = SPI1 (Homo sapiens, UniProt P17947 1-270)
Outline: as §1

SPIB = SPIB (Homo sapiens, UniProt Q01892 1-262)
SPIB, sequence (Q01892 whole entry): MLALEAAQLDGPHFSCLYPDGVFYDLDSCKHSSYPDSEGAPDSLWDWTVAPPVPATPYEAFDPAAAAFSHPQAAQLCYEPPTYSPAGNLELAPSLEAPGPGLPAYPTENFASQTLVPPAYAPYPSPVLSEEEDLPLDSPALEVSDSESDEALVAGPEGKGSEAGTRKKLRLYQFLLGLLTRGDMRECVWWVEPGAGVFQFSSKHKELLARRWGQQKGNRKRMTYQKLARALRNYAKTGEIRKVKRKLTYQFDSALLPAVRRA
Outline: as §1

ELK3 = molecular target: T6, ELK3 (Homo sapiens, UniProt P41970 1-407)
T6 sequence: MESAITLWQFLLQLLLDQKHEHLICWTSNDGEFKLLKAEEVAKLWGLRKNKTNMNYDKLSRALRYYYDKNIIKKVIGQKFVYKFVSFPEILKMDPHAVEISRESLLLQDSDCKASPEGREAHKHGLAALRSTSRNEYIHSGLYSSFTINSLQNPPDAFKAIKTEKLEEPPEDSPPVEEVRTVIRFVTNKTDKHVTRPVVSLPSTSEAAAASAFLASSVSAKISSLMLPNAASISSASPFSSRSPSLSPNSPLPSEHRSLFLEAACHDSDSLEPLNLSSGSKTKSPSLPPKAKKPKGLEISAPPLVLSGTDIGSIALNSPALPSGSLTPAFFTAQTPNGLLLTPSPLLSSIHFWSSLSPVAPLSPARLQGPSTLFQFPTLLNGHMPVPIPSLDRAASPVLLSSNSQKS
Outline: as §1

FEV = molecular target: T7, FEV (Homo sapiens, UniProt Q99581 1-238)
T7 sequence: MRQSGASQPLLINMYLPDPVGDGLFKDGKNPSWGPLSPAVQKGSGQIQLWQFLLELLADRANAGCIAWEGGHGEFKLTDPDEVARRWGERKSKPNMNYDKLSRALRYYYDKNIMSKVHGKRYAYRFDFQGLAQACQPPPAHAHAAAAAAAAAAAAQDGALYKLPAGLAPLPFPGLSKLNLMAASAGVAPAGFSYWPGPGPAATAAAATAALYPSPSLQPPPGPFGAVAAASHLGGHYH
Outline: as §1

ETV5 = ETV5 (Homo sapiens, UniProt P41161 1-510)
ETV5, sequence (P41161 whole entry): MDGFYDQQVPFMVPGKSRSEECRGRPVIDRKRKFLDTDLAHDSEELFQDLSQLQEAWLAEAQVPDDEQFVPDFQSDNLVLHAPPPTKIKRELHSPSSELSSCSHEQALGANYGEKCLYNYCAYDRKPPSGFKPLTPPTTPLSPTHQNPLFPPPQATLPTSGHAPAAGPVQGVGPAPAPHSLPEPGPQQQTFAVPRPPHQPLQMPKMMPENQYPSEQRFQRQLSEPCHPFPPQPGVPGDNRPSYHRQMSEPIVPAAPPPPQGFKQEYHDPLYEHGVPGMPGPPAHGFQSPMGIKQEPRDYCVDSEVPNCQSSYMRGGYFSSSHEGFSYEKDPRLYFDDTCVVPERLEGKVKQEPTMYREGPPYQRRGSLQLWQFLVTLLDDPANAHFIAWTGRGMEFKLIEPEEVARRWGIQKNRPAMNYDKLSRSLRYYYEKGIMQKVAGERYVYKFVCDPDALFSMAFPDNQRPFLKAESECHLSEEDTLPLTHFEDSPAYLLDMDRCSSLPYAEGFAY
Outline: as §1

SPIC = molecular target: T8, SPIC (Homo sapiens, UniProt Q8N5J4 1-248)
T8 sequence: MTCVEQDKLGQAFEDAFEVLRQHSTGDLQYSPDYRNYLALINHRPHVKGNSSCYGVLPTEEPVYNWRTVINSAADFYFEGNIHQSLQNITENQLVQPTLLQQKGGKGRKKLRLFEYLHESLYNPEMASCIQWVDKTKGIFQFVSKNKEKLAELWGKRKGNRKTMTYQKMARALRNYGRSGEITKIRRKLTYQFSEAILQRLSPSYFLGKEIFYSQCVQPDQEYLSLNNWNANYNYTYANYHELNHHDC
Outline: as §1

ELF4 = ELF4 (Homo sapiens, UniProt Q99607 1-663)
ELF4, sequence (Q99607 whole entry): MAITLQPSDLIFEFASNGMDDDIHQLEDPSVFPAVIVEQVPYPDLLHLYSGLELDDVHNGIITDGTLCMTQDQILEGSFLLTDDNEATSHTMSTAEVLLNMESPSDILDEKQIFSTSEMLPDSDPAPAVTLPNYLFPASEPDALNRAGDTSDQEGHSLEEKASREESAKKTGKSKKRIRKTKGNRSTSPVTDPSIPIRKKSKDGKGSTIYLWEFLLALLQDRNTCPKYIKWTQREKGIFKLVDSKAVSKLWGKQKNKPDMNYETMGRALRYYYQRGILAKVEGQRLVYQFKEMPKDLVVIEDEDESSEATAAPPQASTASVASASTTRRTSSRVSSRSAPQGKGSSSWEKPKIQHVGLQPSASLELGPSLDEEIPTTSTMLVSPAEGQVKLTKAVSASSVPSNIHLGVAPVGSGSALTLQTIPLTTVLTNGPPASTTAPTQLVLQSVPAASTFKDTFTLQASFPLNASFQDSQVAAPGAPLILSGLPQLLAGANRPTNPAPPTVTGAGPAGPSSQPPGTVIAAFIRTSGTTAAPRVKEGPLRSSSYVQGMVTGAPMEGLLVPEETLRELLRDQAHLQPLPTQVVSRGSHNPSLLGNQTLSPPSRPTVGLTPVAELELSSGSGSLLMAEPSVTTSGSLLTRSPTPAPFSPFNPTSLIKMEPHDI
Outline: as §1

ETV1 = ETV1 (Homo sapiens, UniProt P50549 1-477)
ETV1, sequence (P50549 whole entry): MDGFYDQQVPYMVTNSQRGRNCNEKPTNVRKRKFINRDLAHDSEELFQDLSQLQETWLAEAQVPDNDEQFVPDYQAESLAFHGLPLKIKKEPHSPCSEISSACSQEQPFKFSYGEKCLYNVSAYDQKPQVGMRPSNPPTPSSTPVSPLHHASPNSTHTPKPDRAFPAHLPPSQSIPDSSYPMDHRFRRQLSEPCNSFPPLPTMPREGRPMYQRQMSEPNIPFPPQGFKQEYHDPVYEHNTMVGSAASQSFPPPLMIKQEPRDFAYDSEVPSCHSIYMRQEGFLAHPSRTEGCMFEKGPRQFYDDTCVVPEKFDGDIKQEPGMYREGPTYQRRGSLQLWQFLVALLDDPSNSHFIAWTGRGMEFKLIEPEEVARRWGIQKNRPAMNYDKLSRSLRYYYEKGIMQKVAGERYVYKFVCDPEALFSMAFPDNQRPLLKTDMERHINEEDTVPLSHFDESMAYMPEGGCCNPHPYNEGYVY
Outline: as §1

ERF = molecular target: T9, ERF (Homo sapiens, UniProt P50548 1-548)
T9 sequence: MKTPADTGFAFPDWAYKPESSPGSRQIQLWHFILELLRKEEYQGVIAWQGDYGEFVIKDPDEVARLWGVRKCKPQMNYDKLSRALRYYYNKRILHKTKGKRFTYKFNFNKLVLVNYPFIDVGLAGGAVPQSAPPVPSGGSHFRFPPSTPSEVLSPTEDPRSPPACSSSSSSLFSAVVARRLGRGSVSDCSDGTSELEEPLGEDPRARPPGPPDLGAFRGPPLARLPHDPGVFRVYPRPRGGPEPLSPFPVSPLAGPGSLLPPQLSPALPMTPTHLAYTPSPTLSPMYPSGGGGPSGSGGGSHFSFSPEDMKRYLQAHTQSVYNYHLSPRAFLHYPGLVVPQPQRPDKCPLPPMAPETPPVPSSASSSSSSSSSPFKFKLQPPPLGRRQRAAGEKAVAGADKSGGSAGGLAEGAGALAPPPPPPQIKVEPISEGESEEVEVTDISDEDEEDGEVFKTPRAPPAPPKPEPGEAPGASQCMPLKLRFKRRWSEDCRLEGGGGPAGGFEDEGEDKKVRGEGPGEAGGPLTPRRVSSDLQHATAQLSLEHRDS
Outline: as §1

ETV3L = molecular target: T10, ETV3L (Homo sapiens, UniProt Q6ZN32 1-361)
T10 sequence: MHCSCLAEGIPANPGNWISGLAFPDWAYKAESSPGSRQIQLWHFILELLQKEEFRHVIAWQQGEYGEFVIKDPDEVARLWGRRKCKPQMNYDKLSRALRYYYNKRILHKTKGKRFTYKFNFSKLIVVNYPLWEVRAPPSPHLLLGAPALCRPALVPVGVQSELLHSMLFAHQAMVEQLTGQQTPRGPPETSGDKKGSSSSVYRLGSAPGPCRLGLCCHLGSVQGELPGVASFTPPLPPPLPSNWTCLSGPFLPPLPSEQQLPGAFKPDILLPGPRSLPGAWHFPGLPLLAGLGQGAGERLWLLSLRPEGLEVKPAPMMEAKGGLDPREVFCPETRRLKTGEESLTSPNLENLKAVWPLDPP
Outline: as §1

ETS2 = molecular target: T11, ETS2 (Homo sapiens, UniProt P15036 1-469)
T11 sequence: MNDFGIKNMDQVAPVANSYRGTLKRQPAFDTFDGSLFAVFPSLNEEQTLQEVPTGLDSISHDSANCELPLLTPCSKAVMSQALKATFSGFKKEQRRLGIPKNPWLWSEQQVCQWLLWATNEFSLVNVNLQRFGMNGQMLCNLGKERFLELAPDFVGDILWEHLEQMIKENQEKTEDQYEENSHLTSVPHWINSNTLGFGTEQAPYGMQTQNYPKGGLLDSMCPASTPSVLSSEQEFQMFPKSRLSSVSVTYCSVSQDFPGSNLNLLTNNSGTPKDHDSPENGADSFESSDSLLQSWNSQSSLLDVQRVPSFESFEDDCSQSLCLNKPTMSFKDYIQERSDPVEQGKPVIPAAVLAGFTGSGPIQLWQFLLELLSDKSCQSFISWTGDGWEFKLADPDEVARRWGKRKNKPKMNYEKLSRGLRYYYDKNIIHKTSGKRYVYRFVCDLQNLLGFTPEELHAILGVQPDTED
Outline: as §1

SPDEF = molecular target: T12, SPDEF (Homo sapiens, UniProt O95238 1-335)
T12 sequence: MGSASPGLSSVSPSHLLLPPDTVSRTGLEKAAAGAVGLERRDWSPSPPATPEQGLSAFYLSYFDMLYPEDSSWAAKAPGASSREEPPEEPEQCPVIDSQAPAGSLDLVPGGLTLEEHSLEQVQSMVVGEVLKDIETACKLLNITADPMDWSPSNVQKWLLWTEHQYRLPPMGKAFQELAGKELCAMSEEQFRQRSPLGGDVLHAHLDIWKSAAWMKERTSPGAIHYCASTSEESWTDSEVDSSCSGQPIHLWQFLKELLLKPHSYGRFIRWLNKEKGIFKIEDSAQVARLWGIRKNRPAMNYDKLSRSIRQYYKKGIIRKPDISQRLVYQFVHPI
Outline: as §1

ETV3 = molecular target: T13, ETV3 (Homo sapiens, UniProt P41162-2 1-143)
T13 sequence: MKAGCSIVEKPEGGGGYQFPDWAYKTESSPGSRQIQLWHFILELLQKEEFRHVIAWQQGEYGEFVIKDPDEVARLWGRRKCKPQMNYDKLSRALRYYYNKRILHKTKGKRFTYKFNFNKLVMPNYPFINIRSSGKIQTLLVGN
Outline: as §1

ETV6 = ETV6 (Homo sapiens, UniProt P41212 1-452)
ETV6, sequence (P41212 whole entry): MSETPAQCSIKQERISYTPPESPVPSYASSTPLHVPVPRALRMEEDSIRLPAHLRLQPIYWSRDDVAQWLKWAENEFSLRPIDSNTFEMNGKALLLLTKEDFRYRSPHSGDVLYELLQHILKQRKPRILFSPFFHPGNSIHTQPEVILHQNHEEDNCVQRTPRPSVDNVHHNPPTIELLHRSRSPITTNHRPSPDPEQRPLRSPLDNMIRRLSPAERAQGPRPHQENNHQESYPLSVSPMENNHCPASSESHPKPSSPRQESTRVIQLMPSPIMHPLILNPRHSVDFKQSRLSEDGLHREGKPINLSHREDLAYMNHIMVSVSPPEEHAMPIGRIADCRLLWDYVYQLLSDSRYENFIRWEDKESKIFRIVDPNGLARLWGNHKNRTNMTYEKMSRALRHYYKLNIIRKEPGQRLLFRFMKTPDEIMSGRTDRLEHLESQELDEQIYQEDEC
Outline: as §1

With ACCACC the binding signal (FLI1) was 1.1 fold enrichment (6-mer frequency, TF over GST control), the binding signal (ELK1) was 1.08 fold enrichment (6-mer frequency, TF over GST control) and the binding signal (GABPA) was 1.14 fold enrichment (6-mer frequency, TF over GST control). The binding signal (ERG) was 1.11 fold enrichment (6-mer frequency, TF over GST control), the binding signal (ELF1) was 1.18 fold enrichment (6-mer frequency, TF over GST control) and the binding signal (EHF) was 1.15 fold enrichment (6-mer frequency, TF over GST control). For the same sequence, the binding signal (SPI1) was 1.1 fold enrichment (6-mer frequency, TF over GST control), the binding signal (SPIB) was 1.18 fold enrichment (6-mer frequency, TF over GST control) and the binding signal (ELK3) was 1.21 fold enrichment (6-mer frequency, TF over GST control). The binding signal (FEV) was 1.18 fold enrichment (6-mer frequency, TF over GST control), the binding signal (ETV5) was 1.1 fold enrichment (6-mer frequency, TF over GST control) and the binding signal (SPIC) was 1.08 fold enrichment (6-mer frequency, TF over GST control). For the same sequence, the binding signal (ELF4) was 1.14 fold enrichment (6-mer frequency, TF over GST control), the binding signal (ETV1) was 1.02 fold enrichment (6-mer frequency, TF over GST control) and the binding signal (ERF) was 1.17 fold enrichment (6-mer frequency, TF over GST control). The binding signal (ETV3L) was 1.08 fold enrichment (6-mer frequency, TF over GST control), the binding signal (ETS2) was 1.15 fold enrichment (6-mer frequency, TF over GST control) and the binding signal (SPDEF) was 1.17 fold enrichment (6-mer frequency, TF over GST control). The binding signal (ETV3) was 1.08 fold enrichment (6-mer frequency, TF over GST control) and the binding signal (ETV6) was 1.09 fold enrichment (6-mer frequency, TF over GST control).
